Measurements published in PubChem BioAssay (NCATS).
Inconclusive results are not listed. A call without a number means that no potency is given here. Values without a mark were called inactive. Calls of active or inactive are those of the source. Calls follow the shape of the dose curve; as a rule, active = well fitted inhibition curve with a large enough effect; inconclusive = small, poorly fitted or top-dose-only effect; inactive = flat fitted curve, though single readings scatter.

experiment: P-glycoprotein substrates identified in KB-8-5-11 adenocarcinoma cell line, qHTS therapeutic library screen (AID 1346987); details: KB-8-5-11 (P-gp overexpressing) viability, CellTiter-Glo, 72 h; series mostly up to 44.5 µM; also: nearly all actives have a fitted effect of over 65% in size
Summary of the method: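 Compounds are pinned in dose-response onto KB-8-5-11 cells (500 cells/well, colchicine-free medium) and left 72 h at 37 degree C. CellTiter-Glo luminescence then yields AC50 values.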
Potency is read from the fitted curve at half-maximal effect.

Row | SMILES | Potency | activity change, negative = cytotoxicity
1 | C/C=C(\C)C(=O)O[C@H]1C[C@](C)(O)[C@H]2CC=C(C)[C@H]2[C@@H]2OC(=O)[C@H](C)[C@H]21 | inactive | –
2 | CNc1cccc(CCOc2ccc3c(c2)CN(CC(F)(F)F)C(=O)[C@H](CC(=O)O)C3)n1 | inactive | –
3 | CC(=O)OC[C@]12[C@H](OC(C)=O)[C@H](OC(=O)c3ccccc3)[C@@H]3[C@@H](OC(C)=O)[C@]1(OC3(C)C)[C@H](C)C[C@H](OC(C)=O)[C@@H]2OC(=O)c1ccccc1 | inactive | –
4 | CC1(C)CC[C@]23CO[C@@]4(CCC5[C@@]6(C)CC[C@H](O[C@@H]7OC[C@H](O[C@@H]8O[C@H](CO)[C@@H](O)[C@H](O)[C@H]8O[C@@H]8OC[C@@H](O)[C@H](O)[C@H]8O)[C@H](O)[C@H]7O)[C@@](C)(CO)C6CC[C@@]5(C)[C@]4(C)CC2=O)[C@@H]3C1 (stereo partly specified) | – | -22.9% [at 9.29 µM]
5 | CCCCCCOC(=O)/N=C(\N)c1ccc(NCc2nc3cc(C(=O)N(CCC(=O)OCC)c4ccccn4)ccc3n2C)cc1 | inactive | –
6 | CCC(C)CC(=O)OC1C(=O)C(CO)=CC(O)C1C(C)C (stereo unspecified) | 7.31 µM (active) | –
7 | C=C(C(=O)OC)[C@@H]1CC=C2C=CC(=O)[C@H](C)[C@@]2(C)C1 | inactive | –
8 | CCc1ccccc1OC[C@@H](O)CN[C@H]1CCCc2ccccc21 | 20.6 µM (active) | –
9 | N#Cc1cc(CN2CCC(Nc3ncnc4sc(Cl)cc34)CC2)ccc1F | 9.2 µM (active) | –
10 | O=C(NCC1(N2CCN(c3ccccc3)CC2)CCOCC1)c1cccnc1Sc1ccccc1 | inactive | –
11 | C1=Cc2ccccc2C(=C2CCN(CCCCc3nn[nH]n3)CC2)c2ccccc21 | inactive | –
